# Compound activity (PubChem)
# Only some compounds are listed: those with a hit (about 10% of all), similar ones and a draw of the others.
# BAZ2B inh: inhibitors of human BAZ2B bromodomain; Q9UIF8; AlphaScreen BAZ2B-H3K14Ac peptide displacement; Potency, µM (titrated, usually from 114 µM), for inactives: at the top dose activity change, negative = inhibition, hits mostly inhibitors; actives 4.4% (n = 360,000); AID 504333; further: potency means the concentration at half of the fitted maximal effect; on the % scale 0 is the no-effect control and ±100 the full control effect; nearly all actives have a fitted effect of over 60% in size
#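 Compounds, titrated to a top concentration of 110 uM, were incubated 30 min at room temperature with preformed BAZ2B/acetyl-K14 H3 peptide complex (50 nM each). Proximity signal was measured by AlphaScreen after 20 min with beads.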
# CtBP-E1A inh: inhibitors of CtBP/E1A interaction | AlphaScreen GST-E1A/His-CtBP binding, 1536-well; hits give low values | activity change, % (concentration not given with the values) | actives 0.49% (n = 340,000); in the data active means activity change below about -65%; inconclusive means mostly about -30% to -63%; further: on the % scale 0 is the no-effect control and ±100 the full control effect
#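 Protein mix (5X: 125 nM each GST-E1A, His-CtBP) was incubated with pinned compound 2 h at 37 deg C in dark, in 50 mM Tris pH 8.0 buffer with 300 mM NaCl. Glutathione donor and nickel acceptor beads followed; AlphaScreen signal read after 1 h.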
# Six1-Eya2 inh: Six1/Eya2 interaction inhibition; actives 0.56% (n = 360,000); Q15475+O00167; AlphaScreen GST-Six1/His-Eya2 binding, biochemical; hits give low values; activity change, % (concentration not given with the values); in the data active means activity change below about -65%; inconclusive means mostly about -30% to -63%; further: on the % scale 0 is the no-effect control and ±100 the full control effect
#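 AlphaScreen with GST-Six1 and His-Eya2 (5X mix: 250 nM and 500 nM), glutathione donor and nickel acceptor beads; buffer 50 mM Tris pH 8.0, 300 mM NaCl, 1 mM TCEP; 1 h at 37 C in the dark.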
# G9a block: inhibitors of human histone lysine methyltransferase G9a; Q96KQ7; G9a H3K9 monomethylation, AlphaScreen, 2 h; Potency, µM (top dose mostly 102 µM), for inactives: top-dose activity, negative = inhibition, actives largely listed as inhibitors; actives 8.8% (n = 350,000); AID 504332; further: potency means the concentration at half of the fitted maximal effect; on the % scale 0 is the no-effect control and ±100 the full control effect; nearly all actives have a fitted effect of over 75% in size
# Target sequence (Q96KQ7 913-1193 limits assumed): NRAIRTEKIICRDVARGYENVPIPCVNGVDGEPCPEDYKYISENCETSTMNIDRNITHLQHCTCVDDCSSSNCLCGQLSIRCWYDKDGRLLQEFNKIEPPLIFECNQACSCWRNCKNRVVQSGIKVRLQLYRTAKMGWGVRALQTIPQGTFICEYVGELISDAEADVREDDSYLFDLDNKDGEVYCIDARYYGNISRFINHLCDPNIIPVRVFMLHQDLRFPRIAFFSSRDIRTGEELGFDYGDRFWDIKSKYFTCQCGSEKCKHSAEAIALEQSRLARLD
#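 G9a (20 nM) was preincubated 15 min with compound, then reacted 2 h at room temperature with 500 nM biotin-H3K9 peptide and 20 µM SAM. Monomethyl-H3K9 detected by AlphaScreen using anti-H3K9me1 antibody.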
# JMJD2A Tudor: JMJD2A Tudor domain (human) inhibition; O75164; AlphaScreen JMJD2A-Tudor / H3K4me3 peptide binding; Potency, µM (titrated, usually from 114 µM), for inactives: at the highest dose activity change, negative = inhibition, most hits filed as inhibitors; actives 4.4% (n = 390,000); further: potency means the concentration at half of the fitted maximal effect; on the % scale 0 is the no-effect control and ±100 the full control effect; nearly all actives have a fitted effect of over 50% in size
# HP1b binding inh: inhibitors of HP1-beta chromodomain binding to methylated histone tails. P83916. AlphaScreen HP1-beta / biotin-H3K9me3 peptide binding. actives 0.56% (n = 390,000). Potency, µM (doses to about 114 µM), inactives show at the top dose activity change, negative = inhibition, usual class: inhibitors; further: potency means the concentration at half of the fitted maximal effect; nearly all actives have a fitted effect of over 70% in size
# Target sequence (P83916 whole entry, looked up): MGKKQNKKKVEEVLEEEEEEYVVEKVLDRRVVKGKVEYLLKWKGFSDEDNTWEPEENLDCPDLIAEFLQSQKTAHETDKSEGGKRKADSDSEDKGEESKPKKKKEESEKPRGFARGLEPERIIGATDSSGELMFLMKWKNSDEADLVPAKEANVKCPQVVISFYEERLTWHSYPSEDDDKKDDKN
#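 Compound inhibition of the preformed complex between 50 nM HP1-beta and 50 nM biotinylated H3K9me3 peptide was read by AlphaScreen. Buffer was PBS pH 7.4 with 0.01% Tween-20. Incubations ran 30 min at room temperature, with 10 ug/mL donor/acceptor beads.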
# * = called active by the depositor; ? = inconclusive; . = not tested or not shown; ! = a repeat was not active; [ ] = dose if it differs, or a comment. Unless noted, the call rests on the fitted dose curve; in most records, active means well fitted inhibition curve with a large enough effect; inconclusive means small, poorly fitted or top-dose-only effect; inactive means no such curve, though single readings can be large or run the other way.
SMILES,BAZ2B inh,CtBP-E1A inh,Six1-Eya2 inh,G9a block,JMJD2A Tudor,HP1b binding inh
NC(=O)CSc1oc(-c2ccco2)nc1S(=O)(=O)c1ccc(Br)cc1,?,-2,4,28µM*,-4%,25%
COc1cccc(CNc2nc3ccc(C)cc3n3cnnc23)c1,-2%,.,2,-2%,-9%,37%
CCOC(=O)c1c(C)oc2c1C(=O)c1ccccc1C2=O,?,-14,-2,13µM*,-28%,-3%
Cc1ccc2nc(NC(=S)NC(=O)c3ccco3)sc2c1,-7%,-3,-13,50µM*,-16%,-11%
CCSc1nc2ccccc2n1S(=O)(=O)c1ccccc1,5%,8,6,50µM*,-21%,34%
CCC(C)NC(=O)CC1Oc2ccc(Cl)cc2NC1=O (stereo not given),11%,0,2,45µM*,-11%,47%
COc1cc(Br)cc(CNc2ccc(F)c([N+](=O)[O-])c2)c1O,?,-5,-12,45µM*,?,-3%
O=C(Nc1nc2ccccc2[nH]1)c1ccc(Cl)c(S(=O)(=O)N2CCCC2)c1,-5%,-73*,?,9%,-27%,7%
Nc1cccc(-c2nc3ccc(C(=O)c4ccccc4)cc3[nH]2)c1,50µM*,.,-5,.,?,-11%
COc1ccc(OC)c(NC(=O)CSc2nn3c(=O)c(C)nnc3s2)c1,3%,-88*,?,.,?,65%
CCOc1ccc(CCNC(=O)c2sc3nc4n(c(=O)c3c2C)CCCC4)cc1OCC,56µM*,.,.,-35%[59 µM],-14%,71%
COC(=O)c1ccc(NC(=O)CNc2ccccc2)cc1,-10%,21,2,-2%,-10%,15%
CCn1cc(C(=O)NCc2ccc(F)cc2)c(=O)c2cc(S(=O)(=O)N(C)C)ccc21,.,.,.,-34%[59 µM],-17%,17%
CC(C)=N/N=C1/NC(=O)C(c2ccc(Cl)cc2)S1 (stereo not given),.,-8,-24,.,-6%,38%
OCCN(Cc1ccccc1)Cc1cccc(C(F)(F)F)c1,?,15,10,18µM*,7.9µM*,?
Cc1ccsc1C(=O)N1CCCC(CCC(=O)NCc2ccccc2F)C1 (stereo not given),7%,0,4,-11%,-3%,46%
CCOC(=O)c1ccc(NC(=S)N(CCCN2CCN(CC)CC2)Cc2ccco2)cc1,-13%,5,1,-40%,-29%,-3%
CSc1nc(N(CCO)CCO)c2sc3nc(-c4ccco4)c4c(c3c2n1)CCC4,?,?,?,13µM*,-35%[11.4 µM],11µM*
COc1ccccc1C(=O)NCc1n[nH]c(=S)n1Cc1ccccc1,-3%,.,-3,?,35µM*,43%
CN(C)[C@H]1CCN([C@H]2CS(=O)(=O)N[C@@H]2COCc2ccccc2)C1,.,-4,4,.,.,.
COc1cc(F)ccc1S(=O)(=O)N1CCN(Cc2ccccc2)CC1,2%,2,-3,-8%[0.501 µM],-2%,28%
O=C(/C=C/c1c[nH]c2ccccc12)c1ccccc1,-4%,7,1,9%[59 µM],10%,61%
Cc1ccc2cc(C3CC(c4ccco4)=NN3S(=O)(=O)c3ccccc3)c(Cl)nc2c1 (stereo not given),-38%,-5,-11,50µM*,-23%,18%
COc1ccccc1C(=O)Nc1c(C(=O)N(CCN(C)C)Cc2ccco2)oc2ccccc12,?,.,-26,40µM*!,45µM*,-24%[57 µM]
CCN(c1ccccc1)S(=O)(=O)c1ccc(Cl)c(NC(=O)CSc2nnc(C)s2)c1,-11%,.,1,-33%,-13%,6%[57 µM]
SMILES,BAZ2B inh,CtBP-E1A inh,Six1-Eya2 inh,G9a block,JMJD2A Tudor,HP1b binding inh
Oc1ccc2ccccc2c1C=Nc1ccccc1-c1nc2ccccc2[nH]1,2%,-4,-4,7.1µM*,?,?
COc1ccccc1N1CCN(S(=O)(=O)c2ccc3c(c2)CCCN3C(C)=O)CC1,-4%,.,.,2%[59 µM],-17%,19%[57 µM]
CCOC(=O)c1c(N)ssc1=S,?,8,-4,1µM*,?,?
COC(=O)/C(C#N)=C/c1c(N2CCN(c3ccc(OC)cc3)CC2)nc2c(C)cccn2c1=O,?,?,?,?,11µM*,?
Cc1ccc(C(=O)Nc2ccc(N3CCN(C(=O)c4ccco4)CC3)cc2)cc1,-28%,3,-1,2%,79µM*,-7%
CC1N(O)C(c2ccc(Cl)cc2Cl)N(O)C1(C)C (stereo not given),6%,-1,-2,-2%[59 µM],-10%,53%
Fc1cnc(N2CCN(c3ccccc3)CC2)nc1N1CCN(c2ccccc2)CC1,?,-2,-2,50µM*,-27%,0%
Cc1ccc(/C=C/C(=O)Nc2ccc(Oc3ccccc3)cc2)o1,?,-4,-6,11µM*,-33%,?
O=C(COC(=O)c1cc(Br)c(Br)s1)NCCC1=CCCCC1,-14%,1,-1,25%[59 µM],-1%,40%
COc1ccccc1NC(=S)NCCc1c[nH]c2ccccc12,45µM*,-24,-23,-7%[0.501 µM],?,8.9µM*
CCc1nc(SCC(=O)c2cccc([N+](=O)[O-])c2)n[nH]1,0%,2,3,?,40µM*,?
Cc1c(CN(C)C)c2c(n1Cc1ccccc1)C(=O)c1ccccc1-2,50µM*,?,?,?,50µM*,?
Cc1ccc(-c2ccc(C)c(N)c2C)c(C)c1N,-39%,-17,-13,?,-32%,28%
COc1ccc2nc(SCC(O)c3cccc(Br)c3)[nH]c2c1 (stereo not given),-11%,.,.,?,?,-5%
O=[N+]([O-])c1ccc(Cl)c(S(=O)(=O)Nc2cccc(-c3ccc(N4CCOCC4)nn3)c2)c1,-29%,-7,-17,50µM*,-16%,9%
CCOC(=O)c1cc(-c2ccccc2)n(-c2cccc(C(=O)Nc3ccc(OC)cc3)c2)c1C,?,.,.,?,?,12%
CCO[C@H]1OC(C(=O)NC2CC2)=C[C@@H](C2CC2)[C@@H]1CCCO,0%,8,9,-8%[59 µM],-7%,19%
CCOC(=O)C1=C(CSc2nc3c(cc2C#N)CN(C)CC3)OC(N)=C(C#N)C1c1ccccc1 (stereo not given),?,-15,-12,50µM*,-22%[11.4 µM],-1%
CCOc1ccc2nc(NC(=O)Nc3ccccc3)sc2c1,1%,0,-1,-20%[59 µM],-22%,36%
